Results as given in ChEMBL document CHEMBL4513216, “Probing the Open Global Health Chemical Diversity Library for Multistage-Active Starting Points for Next-Generation Antimalarials” (ACS Infect Dis, 2020).
The whole screen tested about 69,000 compounds, of which about 8,600 (12%) showed an effect of 50% or more. The entries come from a sample that favours strong results as a whole.

Tested on: Plasmodium berghei
Assay: Screen against P. berghei liver stage (PbLuc), transformed with Luciferase, at 10uM
Assay type: functional, HepG2
Conditions: tested at 10 uM

| SMILES | INHIBITION [%] |
| --- | --- |
| Cc1noc(C)c1CCC(=O)NCC1(O)CCCN(c2ccccn2)C1 (stereo unspecified) | 30.4 |
| Cc1nc(C)n(CC2CN(Cc3cccc(OC(C)C)c3)CCO2)n1 (stereo unspecified) | 45.7 |
| Cn1nnc2c1C(COCc1ccccn1)CN(C(=O)c1cccs1)C2 (stereo unspecified) | 31.8 |
| c1ncc2c(n1)CN(Cc1nc(-c3ccoc3)no1)CC2 | -21.87 |
| CN(Cc1ccc(Cl)c(F)c1)C(=O)CCc1ccncc1 | 56.5 |
| Cc1cc(C)c(CNC(=O)N2CCCC2c2ccccn2)c(=O)[nH]1 (stereo unspecified) | -14.7 |
| CN(C)c1cc(C(=O)N2CCCCC2CNS(C)(=O)=O)ccn1 (stereo unspecified) | -8.11 |
| C=C(C)COc1cccc(C(=O)N2CCC(O)(c3ccccc3)CC2)c1 | 65.6 |
| CC(=O)N1CCC(Cc2nccnc2-c2c(C)n[nH]c2C)C1 (stereo unspecified) | -14.1 |
| FC(F)Oc1ccccc1CN1CCCC(c2nccn2CC2CC2)C1 (stereo unspecified) | 74.5 |
| CC1CCN(CC(O)CNc2ccccn2)CC1 (stereo unspecified) | 1.62 |
| CC(C)Cc1nc(OCC(N)=O)c(C#N)c2c1CCC2 | 16.6 |
| CCc1noc(C(C)N2CCN(Cc3noc(C4CC4)n3)CC2)n1 (stereo unspecified) | 65.7 |
| O=C(CO)N1CC2(CCN(c3ccccc3)C2)C1 | -34.6 |
| CCc1n[nH]c(C(=O)N2CCN(c3ccc4ccccc4c3)CC2)c1C | 61.1 |
| NC(CC1CCCC1)c1ccccc1 (stereo unspecified) | 62.2 |
| Cn1cc(CN2CCC(c3ccncc3)CC2)cn1 | 23.35 |
| O=C(NCCOc1ncc(Cl)cc1Cl)c1cccnc1 | 19.4 |
| Cc1ccc2cc(CNCCN3CCCC3)c(=O)[nH]c2c1 | 39.7 |
| O=C(Cc1ccccn1)N1C[C@H](OCc2cccnc2)[C@H]2COC[C@H]21 | -31 |
| Cn1ncc2c(=O)[nH]c(CN(Cc3ccco3)C3CCCC3)nc21 | 54.3 |
| COc1ccc(-c2cnc(CN3CCCC3Cn3cccn3)o2)cc1 (stereo unspecified) | -21.8 |

| SMILES | INHIBITION [%] |
| --- | --- |
| CS(=O)(=O)N1CC[C@@H]2OC(COCC(=O)N3CCCC3)CC[C@@H]21 (stereo partly specified) | -8.94 |
| CC(C)[C@H]1CN(c2ccncc2)C[C@@H]1NS(=O)(=O)N(C)C | 76.8 |
| CNc1cc2c(nn1)CCN(C(=O)c1ccccc1-n1cccn1)C2 | 36.8 |
| c1ccc2c(N3CCOC(Cn4cccn4)C3)ncnc2c1 (stereo unspecified) | 4.48 |
| CN(Cc1nnc2n1CCC2)C(=O)c1ccc2c(c1)OCO2 | 16.8 |
| Cc1nccc(NCc2cncc3c2CCN(S(C)(=O)=O)C3)n1 | 59.3 |
| CCCN(CC)C(=O)c1cc2c(c3ccccc3n2C)n1C(=O)N(C)C | 11.9 |
| Cc1ccc(S(=O)(=O)N2Cc3c(CN(C)C)nn(C)c3C2)cc1 | 0.542 |
| Cc1nc(-c2ccsc2)ccc1C(=O)NCCN1CCOCC1 | 48.1 |
| CN(C)[C@@H]1CN(C(=O)c2cc3cccc(F)c3[nH]2)C[C@H]1O | -0.275 |
| CCc1c(O)n(C(C)CC)c(SCC(=O)c2ccccc2)nc1=O (stereo unspecified) | 36.7 |
| COCCN1CCC2(C1)c1ccccc1S(=O)(=O)N2Cc1ccccc1 (stereo unspecified) | 15.3 |
| CC(C)NC(=O)[C@H](C)NC(=O)N1CCN(c2ccc(Cl)cc2)CC1 | 38.1 |
| Cc1ccc(NC2CCCN(CCCc3ccccc3)C2)nn1 (stereo unspecified) | 35.7 |
| CCOCc1nn(CC2CC2)c2c1CN(Cc1cccs1)CC2 | 64.7 |
| Cc1cnc(N2C(=O)CSC2c2ccc(F)cc2)s1 (stereo unspecified) | 44.8 |
| CCn1nc(C)c2nc(C(C)C)nc(NCCCn3cccn3)c21 | 50.7 |
| CS(=O)(=O)N1C[C@@H](C(=O)Nc2cnccn2)C[C@H]2OCC[C@H]21 | 39.3 |
| CCN1CCOC(CNCc2cnc(N(CC)CC)s2)C1 (stereo unspecified) | -81.1 |
| CC(C)n1nc(O)c2c1NC(=O)CSC2c1cnn(C)c1 (stereo unspecified) | 9.36 |
| CN(C)CCNCCC(Cc1ccccc1)C1CCOC(C)(C)C1 (stereo unspecified) | 23.1 |
| CCCNC(=O)NC(=O)CN1C=Nc2ccccc2S1(=O)=O | -3.7 |

| SMILES | INHIBITION [%] |
| --- | --- |
| Cc1ccsc1CN1CCC2(CC1)CC(OCc1cccnc1)CO2 (stereo unspecified) | 26 |
| CC(=O)c1cnc(NCC2OCCc3ccccc32)nc1C (stereo unspecified) | 74.9 |
| OCC1CCCN1c1cc(NCCc2ccccn2)ncn1 (stereo unspecified) | 64.1 |
| CCSc1ncc(CN2CCN(c3nc(C)cnc3C)CC2)cn1 | -50.8 |
| CCSCc1cccc(NC(=O)N(C)Cc2ncnn2C)c1 | 59.7 |
| C1CCC(NC2CCCN(Cc3noc(C4CC4)n3)C2)C1 (stereo unspecified) | 17.3 |
| COc1ccc(OC)c(CNC(=O)N2CCC(n3cncn3)CC2)c1 | 21 |
| COCCN1CCN(Cc2ccncc2)[C@H]2CS(=O)(=O)C[C@H]21 | 63.5 |
| CCN(Cc1nc2c(cnn2C)c(=O)[nH]1)c1ccccc1 | 46.2 |
| Cc1cnc(N2CC[C@@H]3O[C@@H](COCc4ccccn4)CC[C@@H]32)nc1 | 41.6 |
| CCN1CCOCC2(CCCN(C(=O)c3ccncc3F)C2)C1 (stereo unspecified) | 27.2 |
| N#Cc1ccc(N2CCC3(CCCN(c4ccccn4)C3)C2)nc1 (stereo unspecified) | 12.1 |
| Cc1noc(C)c1CN1C[C@@H]2C[C@@H](C)O[C@@H]2C1 | -10.2 |
| CCN(CC)S(=O)(=O)N1CCCC(c2nccn2Cc2cccnc2)C1 (stereo unspecified) | 15.2 |
| CC(C)NC(=O)[C@@H](NC(=O)N1CCN(c2ccc(Cl)cc2)CC1)C(C)C | 65.5 |
| COc1ccccc1NC(=O)CSC1CCc2ccccc2NC1=O (stereo unspecified) | 10.8 |
| CC(O)CN1CCC(=O)N(Cc2ccccc2)Cc2ccccc21 (stereo unspecified) | 28.3 |
| COc1ccc(C2Nc3cc(Cl)ccc3C3=NCCN32)cc1CO (stereo unspecified) | 46 |
| c1ccc(OC2CCCC2)c(CNC2CCc3ncnn3C2)c1 (stereo unspecified) | 62.8 |
| c1ccc(CN2CCCC3(CCN(Cc4cccs4)C3)C2)nc1 (stereo unspecified) | 21.1 |
| C=C(C)CNC(C)c1ccc(S(C)(=O)=O)c(F)c1 (stereo unspecified) | -13.1 |
| CN1CCC(c2nnc3n2CCN(S(=O)(=O)c2ccccc2Cl)C3)CC1 | 10.75 |

| SMILES | INHIBITION [%] |
| --- | --- |
| COCCN1CCN(Cc2ccco2)Cc2ccc(C)nc21 | 23.1 |
| CCC(NC(=O)c1nn(C)cc1C(=O)O)c1ccc(C)cc1C (stereo unspecified) | 32.3 |
| O=C(NC1CCS(=O)(=O)C1)c1cn(C2CC2)c(=O)c2ccccc12 (stereo unspecified) | 43.9 |
| CN(CCCc1cnn(C)c1)C(=O)C1CCC(=O)N(C2CCCC2)C1 (stereo unspecified) | -7.85 |
| Cc1cc(C(=O)N(CC(=O)O)CC(C)C)ccc1F | 40.9 |
| O=C(O)COc1ccccc1CN1CCCC1c1cnccn1 (stereo unspecified) | 47.2 |
| CC(C)[C@@H]1CN(CC(=O)NCc2ccco2)C[C@H]1NS(=O)(=O)N(C)C | 27.8 |
| Cc1ccc2[nH]c(C(=O)N3CCC4(CC3)C(=O)NCCN4C)nc2c1 | 10.4 |
| COc1c(CNCc2ccc(S(C)(=O)=O)cc2)c(C)nn1C | -31.8 |
| COc1cccc(CCC2CCCN(C(=O)c3ccccn3)C2)c1 (stereo unspecified) | 43.7 |
| CN(C(=O)NCc1nccn1CCc1ccccc1)C1CCC1 | -4.63 |
| Cc1ccc(CN2CCc3c(nnn3C)C2COCc2ccccc2)s1 (stereo unspecified) | 59.3 |
| CC(=O)N1CCC2(CCN(CC3CCCCC3)C2)CC1 | 51.9 |
| O=C(c1ccnnc1)N1CCC2(CC1)CC(N1CCOCC1)C2 | 27.4 |
| CC(C)=CCN1C[C@@H]2CC[C@H]1CN(C(=O)c1ccc3c(c1)OCO3)C2 | 33 |
| CCOC(=O)N1CCC(NC(C)c2ccccc2-n2cccn2)CC1 (stereo unspecified) | 17.5 |
| COc1c(C2CCCN2C(=O)c2c(C)noc2C)c(C)nn1C (stereo unspecified) | 19.4 |
| CC1N(CC2CC2)C(=O)COC12CCN(C(=O)c1cccs1)CC2 (stereo unspecified) | 74.8 |
| CCS(=O)(=O)N1CCN(C(=O)NC(C)C)CC2(CNC(=O)C2)C1 (stereo unspecified) | 3.25 |
| CCC1CN(CC(=O)NCc2ccco2)CCO1 (stereo unspecified) | 36.6 |
| CN(C)C(=O)CN1CCC2(CCN(C(=O)N3CCCC3)CC2)C1=O | 54.3 |
| O=C(CCc1cc(F)ccc1F)NS(=O)(=O)c1ccc2c(c1)OCCO2 | 42 |

| SMILES | INHIBITION [%] |
| --- | --- |
| O=C1N(c2cncnc2)CCC12CCCN(Cc1ccccn1)C2 (stereo unspecified) | -11.5 |
| O=C(NC1CC1)C1CCCN(c2cc(-n3cncn3)ncn2)C1 (stereo unspecified) | 40.4 |
| COCc1ccc(CNc2cnn(C(C)(C)C)c(=O)c2Cl)cc1 | 54.7 |
| O=c1ccc(-n2ccnc2)nn1CCNS(=O)(=O)c1ccc(Br)cc1 | 59.3 |
| Cc1cc(C)n(CC(=O)N2CCCC(c3cc4cccnc4[nH]3)C2)n1 (stereo unspecified) | 30.4 |
| Cc1noc(C(C)N2CCN(c3ncnc4ccccc34)CC2)n1 (stereo unspecified) | 51.3 |
| COC(=O)CSCc1noc(-c2ccc(Cl)cc2)n1 | 46.6 |
| Cc1cc(Br)c2c(c1)C1(CC(=O)Nc3c1cnn3C(C)C)C(=O)N2 (stereo unspecified) | -34.8 |
| Cc1cccc(C(=O)N2CCN(S(C)(=O)=O)[C@@H](C)C2)c1Cl | 22.6 |
| N#Cc1ccccc1CN1CCC(CN2CCOCC2)C1 (stereo unspecified) | -19.8 |
| O=C(c1ccoc1)N1Cc2cnn(CC3CC3)c2C(COCC2CC2)C1 (stereo unspecified) | 22.6 |
| CC(C)c1nc(C2CCCN(C(=O)CCn3ccnc3)C2)no1 (stereo unspecified) | 56.1 |
| CC(C)C(=O)N1CCN(Cc2csc(-c3ccccn3)n2)CC1 | 47.4 |
| CN(CCCc1n[nH]c(N)c1C#N)C(=O)Nc1cc(Cl)cc(Cl)c1 | 63.7 |
| CNc1nc(N2CCN(C)C(CCO)C2)nc2c1CCC2 (stereo unspecified) | 23.5 |
| COCCN(CCOC)C(=O)c1ccoc1C | -0.551 |
| CC(C)CN1CCC(NC(=O)c2ccc(F)cc2Cl)CC1 | -23.4 |
| O=C(c1cccnc1)N1CCc2ncnc(C3CCOC3)c2CC1 (stereo unspecified) | 25.6 |
